ABHD5 PLIN5 PPI: ABHD5-PLIN5 interaction inhibitors, primary screen, cell lysate, split luciferase complementation, luminescence | Perilipin-5 (Homo sapiens) + 1-acylglycerol-3-phosphate O-acyltransferase ABHD5 (Homo … | 360,000 tested, 0.78% active | Split G. princeps luciferase complementation, 4 h | inhibition, % at 4 µM;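 active means inhibition above the mean inhibition across every tested compound plus 3 SD, cut at about 22% in these data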;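 further: 0% = DMSO only wells and the 100% control is not disclosed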
UHRF1 binding: UHRF1 methylated DNA binding inhibitors, primary screen, counter-screen for MBD2 inhibitor project, biochemical, TR-FRET, human UHRF1, single concentration; E3 ubiquitin-protein ligase UHRF1 (Homo sapiens), Q96T88; UHRF1 binding to methylated oligo; inhibition, % at 4.4 µM; 370,000 tested, 0.75% active; AID 687016, 2013; in the data active means inhibition above about 21%;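 further: UHRF1 SRA domain binding a hemimethylated CpG hairpin DNA probe; 0% = median of test compound wells and 100% = reference inhibitor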
Target sequence (Q96T88 whole entry, looked up, the tested form may be a part): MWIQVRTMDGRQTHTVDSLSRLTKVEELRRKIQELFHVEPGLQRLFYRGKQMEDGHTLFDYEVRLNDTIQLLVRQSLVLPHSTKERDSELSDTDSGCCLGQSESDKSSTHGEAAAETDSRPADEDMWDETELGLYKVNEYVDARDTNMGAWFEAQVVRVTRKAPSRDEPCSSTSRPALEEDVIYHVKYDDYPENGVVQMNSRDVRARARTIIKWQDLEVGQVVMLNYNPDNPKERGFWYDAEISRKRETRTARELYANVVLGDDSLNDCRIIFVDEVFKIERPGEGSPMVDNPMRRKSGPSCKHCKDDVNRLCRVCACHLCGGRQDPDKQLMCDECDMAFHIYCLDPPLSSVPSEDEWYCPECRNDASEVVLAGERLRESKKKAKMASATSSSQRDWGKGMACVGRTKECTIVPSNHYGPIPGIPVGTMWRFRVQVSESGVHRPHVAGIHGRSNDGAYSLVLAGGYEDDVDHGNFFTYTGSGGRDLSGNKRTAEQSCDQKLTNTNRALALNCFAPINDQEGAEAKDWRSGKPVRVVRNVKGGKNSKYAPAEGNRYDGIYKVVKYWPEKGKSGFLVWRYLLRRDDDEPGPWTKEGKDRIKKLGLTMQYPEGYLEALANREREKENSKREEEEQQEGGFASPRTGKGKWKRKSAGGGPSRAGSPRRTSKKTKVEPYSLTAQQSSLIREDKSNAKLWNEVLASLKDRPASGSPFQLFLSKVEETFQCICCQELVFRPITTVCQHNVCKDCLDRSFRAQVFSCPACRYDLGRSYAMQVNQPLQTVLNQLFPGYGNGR
rCAG RNA binder: binders of r(CAG) RNA repeats, primary screen, biochemical, fluorescence; r(CAG) RNA repeat, TO-PRO-1 dye displacement fluorescence; inhibition, % at 3 µM; 370,000 tested, 1.3% active;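 active means inhibition above the plate cutoff, the mean of all test compounds on that plate plus 3 SD, cut at about 35% in these data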;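 further: 0% = DMSO alone and 100% = 100 µM mitoxantrone as full dye displacement; higher means more dye released from RNA so lower well fluorescence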
PRMT1 inh: PRMT1 methyltransferase inhibitors, primary screen, biochemical, fluorescence polarization; recombinant PRMT1, activity-based probe fluorescence polarization; inhibition, % at 2.79 µM; 370,000 tested, 1.3% active;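 active means inhibition above about 21% made by adding two undisclosed values, limit read from the data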
MBD2 inh: inhibitors of MBD2 binding to methylated DNA, primary screen, biochemical, TR-FRET, DNA-binding domain, human. Methyl-CpG-binding domain protein 2 (Homo sapiens), Q9UBB5. MBD2 binding to methylated oligonucleotide. inhibition, % at 4.4 µM. 370,000 tested, 0.31% active; in the data active means inhibition above about 13%
LEDGF integ inh: blockers of LEDGF/p75-dependent integrase strand transfer – biochemical, TR-FRET, high throughput, primary screen. HIV-1 integrase (with human LEDGF/p75). TR-FRET IN-LEDGF/p75 DNA integration, Eu/Cy5. inhibition, % at 3.7 µM. 370,000 tested, 0.64% active. AID 743269, 2014;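 active means inhibition above the screen-wide mean plus 3 SD, cut at about 13% in these data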;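 further: signal is the Cy5 over europium emission ratio at 671 and 618 nm; 0% = plate median of compound wells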
PRMT1 confirm: PRMT1 methyltransferase inhibitors, confirmation, biochemical, fluorescence polarization, triplicate; shares compounds with PRMT1 inh; recombinant His-PRMT1, activity-based probe fluorescence polarization; inhibition, % at 2.79 µM; 3,300 tested, 42% active; AID 687036, 2013;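 active means mean inhibition across replicates above the hit cutoff derived for the earlier primary screen, cut at about 22% in these data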
Active calls of the source: *; · = not tested or not shown; + = active, no number. Hits are enriched below; roughly 4.1% of the tested compounds scored in any of these assays.

SMILES	ABHD5 PLIN5 PPI	UHRF1 binding	rCAG RNA binder	PRMT1 inh	MBD2 inh	LEDGF integ inh	PRMT1 confirm
O=[N+]([O-])c1cc2c(cc1Br)-c1ccccc1C2	-6	-6	6	38*	0	-2	-3
CCOC(=O)N1C(=O)C[C@](Sc2ccc(OC)cc2)(C(=O)N2CCOCC2)[C@H]1c1ccc(OC)cc1	·	-3	0	47*	-6	-2	43*
CC(C)(C)n1nnnc1C(c1ccncc1)N1CCN(c2ccc(O)cc2)CC1 (centres undefined)	1	0	3	27*	2	-3	4
O=S1(=O)c2ccc(N3CCC[C@@H]3CO)cc2O[C@H]2CCN1C2	·	2	4	2	0	-3	·
O=S1(=O)c2ccc(Br)cc2OC[C@H](c2ccccc2)N1Cc1ccccc1	·	-4	4	-2	-6	3	·
C=CCc1cccc2cc(C(=O)NNC(=O)c3ccncc3)c(=O)oc12	3	0	7	27*	-2	-3	26*
Cc1cc(C2=NNC(=NC3CC3)SC2)c(C)n1-c1ccccc1F	-14	-2	8	36*	4	5	14
COc1ccc(S(=O)(=O)Nc2cc3c4c(c2)CC(=O)N4CCC3)cc1	1	-2	7	5	-1	-3	·
CCN1/C(=C/C=C/c2sc3ccccc3[n+]2CC)Sc2ccccc21	9	·	·	·	·	·	·
O=C(Cn1c(-c2cncs2)nc2ccccc21)NC1CCCCC1	·	0	1	2	0	0	·
COc1ccc(N2C(=O)CC(NCc3cccs3)C2=O)cc1 (centres undefined)	7	4	2	51*	0	-4	0
Cc1cc2c(c(=O)o1)C(c1cccs1)C(C#N)=C(N)O2 (centres undefined)	5	-2	3	0	-6	-1	·
CCCC[n+]1c(C)sc2ccc(C)cc21	-3	2	3	42*	3	8	18
Cc1cc(NS(=O)(=O)c2ccc(NC(=O)Cc3ccccc3)cc2)no1	·	-2	4	4	-4	-3	·
Cn1cc(P(=S)(N2CCOCC2)N2CCOCC2)cc1P(=O)(N1CCOCC1)N1CCOCC1	-6	3	2	40*	-4	8	6
N#CCc1c(C#N)c(N)nc(Nc2ccccc2)c1C#N	18	-2	12	40*	3	-1	-1
COc1ccc(C(=O)Cn2c(C)nc([N+](=O)[O-])c2Br)cc1	13	1	-1	2	2	-2	·
COc1ccc(C(C)=O)cc1CSc1nc2ccccc2c(=O)n1-c1ccccc1	1	3	2	1	2	-2	·
C#CCNC(=O)C[C@H]1C(=O)N(CCc2ccc(Cl)cc2)C2=CCCC[C@@]21C(=O)OCC	·	-1	7	0	2	-3	·
CC(/C=N/n1c(COc2ccccc2)n[nH]c1=S)=C\c1ccccc1	-7	-3	41*	27*	-3	0	5
COc1ccc(C(=O)NNC(=S)NC(=O)/C=C/c2cccs2)cc1	-4	0	0	-2	1	1	·
Cc1ccc2sc(C)[n+](CCO)c2c1	-13	-2	-3	58*	4	2	33*
CN1c2ccccc2C(C)(C)C12C=Cc1cc(O)ccc1O2 (centres undefined)	5	-6	13	9	-8	9	·
COc1ccc(N2C(=O)CC(NC3CCCCNC3=O)C2=O)cc1 (centres undefined)	5	-1	3	28*	-6	-1	5
c1ccc(-c2nn3c(-c4ccco4)nnc3s2)nc1	4	-29	5	-3	-3	3	·
SMILES	ABHD5 PLIN5 PPI	UHRF1 binding	rCAG RNA binder	PRMT1 inh	MBD2 inh	LEDGF integ inh	PRMT1 confirm
CCN(C(=O)[C@@H](C1CC1)[C@@H](O)c1ccc(C(C)=O)cc1)c1ccccc1	·	-2	-1	3	-2	-1	·
S=C(Nc1ccc(Br)cc1)OCCN1CCCC12CCC(c1ccccc1)CC2 (centres undefined)	·	-1	·	52*	-11	-2	56*
Cc1cccc(CN2C(=O)/C(=C\c3ccc(C(=O)NCCN4CCOCC4)cc3)Sc3ccccc32)c1	7	·	·	·	·	·	·
COc1ccccc1-[n+]1c(C)cc(/C=C2\Sc3ccccc3N2C)cc1C	13	-52	-26	26*	-8	-2	-10
COC(=O)[C@@H](C)NC(=O)C(Cc1ccc2c(c1)OCO2)NC(C)=O (some centres undefined)	·	-1	3	1	3	-4	·
Oc1ccccc1C(=S)N1CCCCC1	-6	1	1	36*	0	1	20
CC[n+]1c(/C=C(/C)SC)sc2ccccc21	-11	3	2	96*	7	0	24*
O=c1c2ccc(F)cc2sn1-c1ccccc1	72*	88*	0	80*	1	0	94*
C=CCSC1=C(C#N)C(c2ccccc2Cl)CC(=O)N1 (centres undefined)	-13	1	2	46*	-4	-2	13
CCC(C)(C)n1nnnc1C(c1ccc(O)c(OC)c1)N1CCN(c2nc3ccccc3s2)CC1 (centres undefined)	17	-1	0	36*	1	2	36*
CCOC(=S)SCC(=O)Nc1nccs1	1	6	-1	46*	5	2	13
CC(C)(C)N(Cc1cn(CC2CCCCC2)nn1)S(=O)(=O)c1ccccc1Br	·	19	1	4	11	0	·
COc1ccc(C2NCCc3c2[nH]c2ccccc32)cc1CN1CCc2cc(OC)c(OC)cc2C1C (centres undefined)	16	·	·	·	·	·	·
Cc1cc(C)nc(SCC(=O)c2ccc([N+](=O)[O-])cc2)n1	-12	3	4	37*	-6	0	3

Screening data from PubChem BioAssay.
